Laboratory results from PubChem BioAssay AID1159580 (chemical genetic matrix, 2015).
Where “and” joins values, the source holds several entries; their conditions need not be identical. Identical values can stand only once. The campaign covered roughly 5,500 compounds. About 2,000 (36%) were called active. About 18% were inconclusive and are not listed. No stated cut-off is given here; in the data, active means normalized growth mostly below about 0.91 (no sharp cut-off); inconclusive means no clear call, values can overlap the other calls; inactive means mostly above about 0.92. The list shows a part of the results.

Assay: chemical genetic growth profiling, strain panel (AID 1159580);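 further: tested at 20 µM; growth read once vehicle control cultures reached saturation at 30 °C; 1 = growth at the plate median or of vehicle wells; lower values mean less growth of the strain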
Conditions: S. cerevisiae deletion strains, growth OD
[1] = locus YBR229C, strain ROT2, hits give low values
[2] = locus YCL061C, strain MRC1, hits give low values
[3] = locus YDL101C, strain DUN1, hits give low values
[4] = locus YDL134C, strain PPH21, hits give low values
[5] = locus YDR150W, strain NUM1, hits give low values
[6] = locus YEL061C, strain CIN8, hits give low values
[7] = locus YHR030C, strain SLT2, hits give low values
[8] = locus YJR075W, strain HOC1, hits give low values
[9] = locus YLR039C, strain RIC1, hits give low values
[10] = locus YMR307W, strain GAS1, hits give low values
[11] = locus YNL128W, strain TEP1, hits give low values
[12] = locus YNL153C, strain GIM3, hits give low values
[13] = locus YOL006C, strain TOP1, hits give low values
[14] = locus YAL013W, strain DEP1, hits give low values
[15] = locus YPL055C, strain LGE1, hits give low values

Measured: normalized growth

CC(=O)O[C@H]1C[C@@H](OC(C)=O)C(C)(C)C2C[C@@H](OC(C)=O)[C@]3(C)C(CC[C@@]4(C)[C@H](c5ccoc5)C(=O)[C@H]5O[C@]543)[C@]21C (some centres undefined)
inactive: locus YAL021C, strain ccr4, hits give low values 0.992 | locus YAL026C, strain drs2, hits give low values 0.991 | locus YAL030W, strain snc1, hits give low values 0.99 | locus YBL061C, strain skt5, hits give low values 1 | locus YBR009C, strain hhf1, hits give low values 1 | locus YBR021W, strain FUR4, hits give low values 0.966 | locus YBR023C, strain chs3, hits give low values 1.01 | locus YBR171W, strain sec66, hits give low values 1 | [1] 1.01 | locus YBR231C, strain swc5, hits give low values 1 | locus YBR279W, strain paf1, hits give low values 1 | locus YCL011C, strain gbp2, hits give low values 1.01 | locus YCL016C, strain dcc1, hits give low values 0.998 | locus YCL029C, strain bik1, hits give low values 1.01 | [2] 0.997 | locus YCL069W, strain vba3, hits give low values 1 | locus YCR088W, strain abp1, hits give low values 0.995 | locus YDL005C, strain med2, hits give low values 0.986 | locus YDL035C, strain GPR1, hits give low values 0.969 | locus YDL040C, strain nat1, hits give low values 0.995 | locus YDL074C, strain BRE1, hits give low values 0.975 | [3] 1.02 | [4] 1.02 | locus YDL185W, strain tfp1, hits give low values 1.02 | locus YDL192W, strain arf1, hits give low values 1.01 | locus YDR001C, strain nth1, hits give low values 0.981 | locus YDR069C, strain doa4, hits give low values 0.993 | locus YDR101C, strain arx1, hits give low values 0.994 | locus YDR137W, strain rgp1, hits give low values 0.935 | [5] 1.02 | locus YDR159W, strain sac3, hits give low values 1.02 | locus YDR162C, strain NBP2, hits give low values 0.987 | locus YDR195W, strain ref2 0.985 | locus YDR297W, strain sur2, hits give low values 0.996 | locus YDR318W, strain mcm21, hits give low values 1.01 | locus YDR334W, strain swr1, hits give low values 0.991 | locus YDR335W, strain msn5, hits give low values 0.994 | locus YDR388W, hits give low values 1.04 | locus YDR392W, strain spt3, hits give low values 1.02 | locus YDR502C, strain sam2, hits give low values 1.02 | locus YEL003W, strain gim4, hits give low values 1 | locus YEL037C, strain rad23, hits give low values 1 | locus YEL061C, strain CIN8 (second series), hits give low values 0.995 | [6] 1.01 | locus YER015W, strain faa2, hits give low values 1.01 | locus YER016W, strain bim1, hits give low values 0.997 | locus YER110C, hits give low values 1.03 | locus YER111C, strain swi4, hits give low values 1 | locus YER155C, strain BEM2 (second series), hits give low values 0.998 | locus YER155C, strain BEM2, hits give low values 1.02 | locus YER167W, strain BCK2, hits give low values 1.01 | locus YFR010W, strain ubp6, hits give low values 0.989 | locus YGL078C, strain dbp3, hits give low values 1 | locus YGL086W, strain mad1, hits give low values 1.01 | locus YGL167C, strain pmr1, hits give low values 1 | locus YGL173C, strain kem1, hits give low values 1.01 | locus YGL227W, strain vid30, hits give low values 0.996 | locus YGL240W, strain doc1, hits give low values 1.01 | locus YGL248W, strain PDE1, hits give low values 1.02 | locus YGL253W, strain hxk2, hits give low values 1 | locus YGR135W, strain pre9, hits give low values 1.05 | locus YGR252W, strain gcn5, hits give low values 0.996 | locus YHR013C, strain ard1, hits give low values 1.01 | locus YHR027C, strain rpn1, hits give low values 0.99 | [7] 1.01 and 0.945 | locus YHR079C, strain IRE1 (second series), hits give low values 1.03 | locus YHR079C, strain IRE1, hits give low values 0.925 | locus YHR094C, strain hxt1, hits give low values 1.03 | locus YHR129C, strain ARP1, hits give low values 1.02 | locus YHR142W, strain chs7, hits give low values 1 | locus YHR200W, strain rpn10, hits give low values 1.02 | locus YIL066C, strain RNR3, hits give low values 0.98 | locus YIL073C, strain SPO22, hits give low values 1.01 | locus YIL125W, strain kgd1, hits give low values 1.01 | locus YIR030C, strain dcg1, hits give low values 1.02 | locus YJL092W, strain hpr5, hits give low values 1.01 | locus YJL095W, strain BCK1 (second series), hits give low values 1 | locus YJL095W, strain BCK1, hits give low values 1.03 and 0.969 | locus YJL115W, strain asf1, hits give low values 0.987 | locus YJL129C, strain trk1, hits give low values 0.973 | locus YJL134W, strain LCB3, hits give low values 1.02 | locus YJL154C, strain vps35, hits give low values 0.991 | locus YJL164C, strain tpk1, hits give low values 1 | locus YJL166W, strain qcr8, hits give low values 1.01 | locus YJL168C, strain set2, hits give low values 1.04 | locus YJL187C, strain SWE1 (second series), hits give low values 1.02 | locus YJL187C, strain SWE1, hits give low values 1 | locus YJR066W, strain TOR1, hits give low values 0.888 | [8] 1.04 | locus YKL009W, strain mrt4, hits give low values 0.898 | locus YKL068W, hits give low values 1.02 | locus YKL085W, strain MDH1 (second series), hits give low values 1.01 | locus YKL085W, strain MDH1, hits give low values 1.01 | locus YKL160W, strain elf1, hits give low values 0.996 | locus YKL190W, strain CNB1, hits give low values 1.01 | locus YKR001C, strain vps1, hits give low values 0.993 | locus YKR026C, strain gcn3, hits give low values 0.997 | locus YKR091W, strain srl3, hits give low values 0.995 | locus YLL001W, strain dnm1, hits give low values 1 | locus YLL026W, hits give low values 1 | locus YLL041C, strain sdh2, hits give low values 0.994 | locus YLR027C, strain aat2, hits give low values 1.02 | [9] 1.02 | locus YLR058C, strain SHM2, hits give low values 1.01 | locus YLR102C, strain apc9, hits give low values 1.02 | locus YLR113W, strain HOG1, hits give low values 1.03 | locus YLR221C, strain rsa3, hits give low values 1 | locus YLR258W, strain gsy2, hits give low values 0.995 | locus YLR262C, strain YPT6 (second series), hits give low values 0.95 | locus YLR268W, strain sec22, hits give low values 0.982 | locus YLR320W, strain mms22, hits give low values 1 | locus YLR330W, strain CHS5, hits give low values 1.02 | locus YLR342W, strain FKS1, hits give low values 1.01 | locus YLR357W, strain rsc2, hits give low values 1.01 | locus YLR370C, strain arc18, hits give low values 1 | locus YLR371W, strain rom2, hits give low values 1.03 | locus YLR384C, strain iki3, hits give low values 0.995 | locus YLR418C, strain cdc73, hits give low values 1.05 | locus YML016C, strain PPZ1, hits give low values 1.01 | locus YML032C, strain rad52, hits give low values 0.995 | locus YML120C, strain ndi1, hits give low values 1 | locus YML124C, strain tub3, hits give low values 1.02 | locus YMR058W, strain fet3, hits give low values 0.99 | locus YMR078C, strain ctf18, hits give low values 1.01 | locus YMR125W, strain sto1, hits give low values 0.978 | locus YMR129W, hits give low values 1 | locus YMR205C, strain PFK2, hits give low values 1.01 | locus YMR223W, strain ubp8, hits give low values 1.01 | locus YMR231W, strain pep5, hits give low values 0.978 | [10] 0.931 | locus YNL067W, strain RPL9B, hits give low values 1.04 | locus YNL071W, strain lat1, hits give low values 0.996 | [11] 0.991 | [12] 1.02 | locus YNL183C, strain NPR1, hits give low values 0.904 | locus YNL209W, strain ssb2, hits give low values 1 | locus YNL233W, strain BNI4, hits give low values 0.973 | locus YNL248C, strain rpa49, hits give low values 0.969 | locus YNL250W, strain rad50, hits give low values 1.06 | locus YNL271C, strain bni1, hits give low values 1.01 | locus YNL298W, strain CLA4, hits give low values 1.01 | locus YNL307C, strain MCK1, hits give low values 1.02 | locus YNL322C, strain KRE1 (second series), hits give low values 1.01 | locus YNR049C, strain mso1, hits give low values 1.01 | locus YNR052C, strain pop2, hits give low values 1.02 | [13] 0.962 | locus YOL012C, strain htz1 1.21 | locus YOL147C, strain pex11, hits give low values 1.03 | locus YOR001W, strain rrp6, hits give low values 0.985 | locus YOR061W, strain CKA2, hits give low values 0.998 | locus YOR069W, strain VPS5, hits give low values 1.02 | locus YOR070C, strain gyp1, hits give low values 1 | locus YOR080W, strain dia2, hits give low values 1.01 | locus YOR083W, strain WHI5, hits give low values 0.991 | locus YOR106W, strain vam3, hits give low values 0.985 | locus YOR136W, strain idh2, hits give low values 1.01 | locus YOR144C, strain elg1, hits give low values 1.02 | locus YOR184W, strain ser1, hits give low values 0.965 | locus YOR231W, strain MKK1, hits give low values 0.919 | locus YOR265W, strain rbl2, hits give low values 0.997 | locus YOR270C, strain vph1, hits give low values 0.875 | locus YOR290C, strain snf2, hits give low values 1 | locus YOR316C, strain cot1, hits give low values 1.02 | locus YPL051W, strain arl3, hits give low values 1.01 | locus YPL078C, strain atp4, hits give low values 0.991 | locus YPL106C, strain sse1, hits give low values 1.05 | locus YPL240C, strain hsp82, hits give low values 0.998 | locus YPL256C, strain CLN2, hits give low values 0.994 | locus YPR119W, strain clb2, hits give low values 1.02 | locus YPR141C, strain kar3, hits give low values 1.03 | locus YPR163C, strain tif3, hits give low values 1.02 | locus YPR167C, strain met16, hits give low values 1.01 | strain wtn01, hits give low values 0.987

COC(=O)c1c(-c2cc(OC)c(OC)c(OC)c2)c2ccc(OCc3ccccn3)cc2c(=O)n1-c1ccc(N)cc1
inactive: [14] 1.02 | locus YAL040C, strain CLN3, hits give low values 1.01 | locus YCL061C, strain MRC1 (second series), hits give low values 0.999 | [5] 1.01 | locus YDR363W, strain ESC2, hits give low values 1.01 | locus YER002W, strain NOP16, hits give low values 1.03 | [10] 1.01 | [11] 1.02 | locus YNL175C, strain NOP13, hits give low values 1.03 | locus YNL197C, strain WHI3, hits give low values 1.04 | locus YNL224C, strain SQS1, hits give low values 1.04 | locus YOR083W, strain WHI5 (second series), hits give low values 1.01 | [15] 1.02

CCC(=O)c1ccc(-c2ccccc2)cc1
inactive: [14] 0.948 | [1] 0.93 | [3] 0.918 | [4] 0.963 | [5] 0.899 | locus YGR078C, strain PAC10, hits give low values 0.935 | locus YGR229C, strain SMI1, hits give low values 0.978 | locus YHR087W, strain rtc3, hits give low values 0.939 | [8] 0.912 | locus YLR058C, strain SHM2 (second series), hits give low values 0.953 | locus YML094W, strain GIM5, hits give low values 0.934 | locus YMR219W, strain ESC1, hits give low values 0.957 | locus YMR263W, strain SAP30, hits give low values 0.905 | locus YNL322C, strain KRE1, hits give low values 0.968 | locus YNR030W, strain Alg12, hits give low values 0.936 | [15] 0.831 | locus YPL241C, strain CIN2, hits give low values 0.863
active: [2] 0.904 | [6] 0.895 | [7] 0.502 | locus YJR043C, strain POL32, hits give low values 0.912 | [9] 0.765 | locus YLR085C, strain ARP6, hits give low values 0.631 | locus YLR262C, strain YPT6, hits give low values 0.727 | [12] 0.924 | locus YNL298W, strain CLA4 (second series), hits give low values 0.821 | [13] 0.568 | locus YPR135W, strain CTF4, hits give low values 0.58
